Measured values: PubChem BioAssay (NCATS)
Values joined by “and” are separate entries in the source; they are usually repeats but may differ in a detail not shown here. Equal entries are not always repeated. Records with an inconclusive call do not appear. Unmarked numbers belong to inactive results. Active and inactive are the calls of the source. Calls come from the whole dose curve; as a rule, active = well fitted cell-killing curve with a large enough effect; inconclusive = small, poorly fitted or top-dose-only effect, or effect the other way; inactive = no such curve, though single readings can be large or run the other way. Peptide text beside a SMILES is read from it. * marks the point of attachment. Cbz = O=C(OCc1ccccc1)*

Experiment: Viability qHTS for spleen associated tyrosine kinase inhibitor (SYKi) naive MV4-11 cells (AID 1963823); note: nearly all actives have a fitted effect of over 40% in size
Conditions: MV4-11 AML viability, CellTiter-Glo luminescence, 72 h; series mostly up to 45 µM; viability (% of control): at the top concentration
Outline: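 Seeding of 500 SYKi-naive MV4-11 cells per well onto pre-dispensed compounds preceded a 72 hr incubation at 37 C. Luminescent CellTiter-Glo signal, read after 10 min at room temperature, reflected viable cells.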
Potency is the fitted concentration of half-maximal effect.

| SMILES | Potency | viability (% of control) [%] |
| --- | --- | --- |
| O=C1CCCC2=C1C(c1[nH]ncc1Cl)N=C(Nc1nc3ccccc3o1)N2 (stereo not given) | 8.33 µM (active) |  |
| CCN1CCN(c2ccc(Nc3cc(N(C)C(=O)Nc4c(Cl)c(OC)cc(OC)c4Cl)ncn3)cc2)CC1 | 2.63 µM (active) |  |
| C[N+](C)(C)CC(=O)O | inactive |  |
| COCCCN1CCC(NC(=O)c2cc(Cl)c(N)c3c2OCC3)CC1 | inactive |  |
| CNC(=O)c1ccc(Nc2ncc(C(F)(F)F)c(NCc3nccnc3N(C)S(C)(=O)=O)n2)cc1 | 130 nM (active) and 332 nM (active) |  |
| O=C1NC(=O)C(c2cnc3ccccn23)=C1c1cn2c3c(cccc13)CN(C(=O)N1CCOCC1)CC2 | 0.231 µM (active) |  |
| Cc1cc2c(s1)Nc1ccccc1N=C2N1CCN(C)CC1 | 20.6 µM (active) |  |
| CC1Cc2ccccc2N1NC(=O)c1ccc(Cl)c(S(N)(=O)=O)c1 (stereo not given) | inactive |  |
| Nc1[nH]c(=O)ncc1F | inactive |  |
| CC1(C)O[C@H]2CC(=O)OC[C@]23[C@H]2CC[C@@]4(C)[C@H](c5ccoc5)OC(=O)[C@H]5O[C@]54[C@]2(C)C(=O)C[C@@H]13 | inactive |  |
| O=C(/C=C\n1cnc(-c2cc(C(F)(F)F)cc(C(F)(F)F)c2)n1)NNc1cnccn1 | 0.833 µM (active) |  |
| CCCc1cc(C(N)=S)ccn1 |  | 84.1 |
| C=C1C(=O)[C@@]23C(CC[C@@H]1[C@H]2O)[C@@]12CO[C@]3(O)[C@@H](O)[C@@H]1C(C)(C)CC[C@@H]2O (stereo not given in full) | 1.32 µM (active) |  |
| CCc1ccc(OCc2ccccc2C(=O)Nc2ccc3nc(C)cc(N)c3c2)cc1 | 1.66 µM (active) |  |
| CC(C)(C)c1nc2c3cc[nH]c(=O)c3c3cc(F)ccc3c2[nH]1 | 0.411 µM (active) |  |
| CO[C@@H]1C(N(C)C(=O)c2ccccc2)C[C@H]2O[C@]1(C)n1c3ccccc3c3c4c(c5c6ccccc6n2c5c31)C(=O)NC4=O (stereo not given in full) | 0.148 µM (active) |  |
| N#Cc1ccnc(Nc2cc(C3CCN(C4COC4)CC3)cc(N3CCC(F)(F)C3)n2)c1 | 1.16 µM (active) and 118 nM (active) |  |
| CC1(C)CCC(c2ccc(Cl)cc2)=C(CN2CCN(c3ccc(C(=O)NS(=O)(=O)c4ccc(N[C@H](CCN5CCOCC5)CSc5ccccc5)c(S(=O)(=O)C(F)(F)F)c4)cc3)CC2)C1 | 116 nM (active) and 332 nM (active) |  |
| CC(C)C[C@@H](C=O)NC(=O)[C@H](CC(C)C)NC(=O)[C@H](CC(C)C)NC(=O)OCc1ccccc1 (Cbz-Leu-Leu-Leu-aldehyde) | 0.833 µM (active) |  |
| CCCCS(=N)(=O)CCC(N)C(=O)O (stereo not given) | 24.1 µM (active) |  |

| SMILES | Potency | viability (% of control) [%] |
| --- | --- | --- |
| O=C(O)CCNC(=O)c1ccc(N=Nc2ccc(O)c(C(=O)O)c2)cc1 |  | 82.1 |
| CC(O)(C#Cc1ccc2c(c1)N(c1nc(N)ncc1Cl)CC2)c1nccs1 (stereo not given) | 13 µM (active) |  |
| CN1CCN(c2ccc(C(=O)Nc3n[nH]c4ccc(Cc5cc(F)cc(F)c5)cc34)c(NC3CCOCC3)c2)CC1 | 209 nM (active) and 164 nM (active) |  |
| COc1c(C)cnc(Cn2cnc3c(Cl)nc(N)nc32)c1C | 0.132 µM (active) |  |
| CCN(c1ccccc1)c1cc(NC)[n+](C)c(C)n1 | 18.6 µM (active) |  |
| CCCc1nn(C)c2c(=O)[nH]c(-c3cc(S(=O)(=O)N4CCN(C)CC4)ccc3OCC)nc12 | inactive |  |
| CC1CCN(c2cc(N3CCN(C)CC3)ccc2NC(=O)c2cc(C#N)c[nH]2)CC1 | 5.25 µM (active) |  |
| C[C@H]1[C@@H](OC(=O)CCC(=O)O)O[C@@H]2O[C@@]3(C)CC[C@@H]4[C@H](C)CC[C@@H]1[C@@]24OO3 | 0.934 µM (active) |  |
| O=S(=O)(O)CCS |  | 74.2 |
| COCCNCCCn1c(C(=O)CF)c(-c2ccc(C)cc2)c2c(N)ncnc21 | 4.17 µM (active) |  |
| NCCCC(N)(C(=O)O)C(F)F (stereo not given) |  | 79.9 |
| Nc1[nH]nc2nnc(-c3c(-c4ccccc4)nn4ccccc34)cc12 | 9.2 µM (active) |  |
| COC(=O)C1C2CC3c4[nH]c5cc(OC)ccc5c4CCN3CC2CC(OC(=O)c2cc(OC)c(OC)c(OC)c2)C1OC (stereo not given) | 16.6 µM (active) |  |
| Nc1nc2c(ncn2COC(CO)CO)c(=O)[nH]1 | inactive |  |
| OC(CCN1CCCCC1)(c1ccccc1)C1CC2C=CC1C2 (stereo not given) |  | 84.6 |
| Cc1ccccc1-n1c(Cn2nc(-c3cccc(O)c3)c3c(N)ncnc32)nc2cccc(C)c2c1=O | 6.61 µM (active) |  |
| CCOc1ccccc1OCCNC(C)Cc1ccc(OC)c(S(N)(=O)=O)c1 (stereo not given) |  | 65.2 |
| Nc1nc(Nc2ccc(S(N)(=O)=O)cc2)nn1C(=O)c1c(F)cccc1F | 1.16 µM (active) and 1.86 µM (active) |  |
| CNC(=O)c1nn(C)c2c1C(C)(C)Cc1cnc(Nc3ccc(N4CCN(C)CC4)cc3)nc1-2 | 51.7 nM (active) and 74.2 nM (active) |  |
| Cc1ccc(C(=O)Nc2cccc(C(F)(F)F)c2)cc1-c1ccc2nc(NCCN3CCOCC3)ncc2c1 | 184 nM (active) and 372 nM (active) |  |
